# PTAP TSG101 blk: blocks PTAP/TSG101 interaction to inhibit HIV-1 budding. Potency, µM (doses to about 115 µM), without a hit: at the highest dose activity change, negative = inhibition, usual class: inhibitors. 340,000 tested, under 10 active. Q99816. Fluorescence polarization, FITC-PTAP peptide / Tsg101 binding; active = well fitted inhibition curve with a large enough effect in the main read-out, with a control signal flat, not every such curve was filed as active; inconclusive = small, poorly fitted or top-dose-only effect, or effect the other way, or a change in a side signal; inactive = no such curve, though single readings can be large or run the other way; note: % of control where 0% means no effect
#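 Fluorescence polarization binding of Tsg101 binding domain (10 uM final) to FITC-labeled PTAP peptide (50 nM final) in HEPES pH 7.5 buffer with NaCl, Tween 20, EDTA, TCEP. Compounds added before peptide; binding 20 min at RT.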
# Rango dissoc inh: inhibition of RanGTP-driven Rango-importin beta dissociation | O95149+P62826 | Biochemical FRET Rango-importin beta, RanGTP-induced dissociation | Potency, µM (doses to about 46.1 µM), inactives show at the highest dose activity change, negative = inhibition | hit rate 0.071% among 340,000; calls by dose curve; note: % of control where 0% means no effect; nearly all actives have a fitted effect of over 45% in size
#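 Quantitative HTS using a FRET biosensor: 0.1 uM Rango, 0.25 uM importin beta, 0.6 uM Ran, 2 mM GTP, 0.2 uM RCC1 final, PBS with DTT, Tween-20 and BSA. Post-read taken 45 min after Ran addition.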
# 12-LOX inh: inhibitors of human 12S-lipoxygenase ALOX12; purified 12hLO, xylenol orange hydroperoxide absorbance; P18054; Potency, µM (highest dose often 108 µM), without a hit: top-dose activity change, negative = inhibition, usual class: inhibitors; hit rate 1.1% among 580,000; note: % is set by controls: 0 for no effect and ±100 for the full control effect
# Target sequence (P18054 whole entry, looked up): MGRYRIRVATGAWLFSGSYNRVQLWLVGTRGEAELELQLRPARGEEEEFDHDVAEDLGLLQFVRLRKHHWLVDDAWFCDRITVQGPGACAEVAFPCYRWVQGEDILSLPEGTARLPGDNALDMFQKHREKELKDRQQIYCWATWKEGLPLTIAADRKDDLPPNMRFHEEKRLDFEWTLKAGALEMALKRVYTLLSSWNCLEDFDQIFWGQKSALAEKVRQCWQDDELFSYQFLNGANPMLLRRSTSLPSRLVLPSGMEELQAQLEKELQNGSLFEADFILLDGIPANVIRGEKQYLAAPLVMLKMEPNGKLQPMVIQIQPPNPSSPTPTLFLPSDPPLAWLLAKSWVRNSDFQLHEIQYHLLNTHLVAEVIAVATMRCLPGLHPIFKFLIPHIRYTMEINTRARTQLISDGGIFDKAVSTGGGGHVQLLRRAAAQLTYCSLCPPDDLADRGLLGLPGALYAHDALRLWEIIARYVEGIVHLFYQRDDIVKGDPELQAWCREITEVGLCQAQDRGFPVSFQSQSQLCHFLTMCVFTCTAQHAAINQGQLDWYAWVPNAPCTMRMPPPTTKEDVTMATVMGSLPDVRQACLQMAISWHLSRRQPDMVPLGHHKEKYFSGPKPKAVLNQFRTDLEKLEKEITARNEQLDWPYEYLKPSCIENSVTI
#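 Hydroperoxide product was detected by ferrous iron/xylenol orange as the 573 to 405 nm absorbance ratio. Arachidonic acid at 40 uM (final) was turned over for 30 min at room temperature by 150 nM human 12hLO, pH 7.0 Hepes buffer, after 15 min compound preincubation.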
# ClpP mod: qHTS Assay for Activators of ClpP; purified B. subtilis ClpP, FRET peptide cleavage, 20 min; hit rate 1.9% among 340,000; Potency, µM (doses to about 57.5 µM), for the others: at the highest dose activity change, negative = active; ATP-dependent Clp protease proteolytic subunit (Bacillus subtilis (strain 168)), P80244; active = well fitted falling curve with a large enough effect; inconclusive = small, poorly fitted or top-dose-only effect; inactive = no such curve, though single readings can be large or run the other way; note: the source files actives as falling curves though it sought activators and does not explain the sign; nearly all actives have a fitted effect of over 65% in size
#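 Purified B. subtilis ClpP, 10 microg/mL final in Tris/HCl pH8 with KCl, BSA, glycerol and Tween-20, cleaved an Abz/nitrotyrosine-quenched decapeptide. Fluorescence (ex 320, em 430) was read at 0 and 20 min at room temperature. Delta was normalized to 5.8 microM ADEP and DMSO/no-enzyme controls.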
# Rango complex inh: inhibitors of Rango-importin beta complex formation; AID 540263; Potency, µM (top dose mostly 92.2 µM), for the others: top-dose inhibition of complex formation; hit rate 0.031% among 340,000; Rango CFP/YFP FRET sensor + importin beta, 45 min; calls by dose curve;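 note: 0% = DMSO wells and 100% = buffer wells lacking importin beta; nearly all actives have a fitted effect of over 15% in size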
#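 FRET biosensor Rango (snurportin 1 IBB between N-terminal EYFP and C-terminal Cerulean), 50 nM in PBS/1 mM DTT/0.02% Tween-20/0.1% BSA, preincubated 5 min RT with compound; 0.125 microM importin beta added, 45 min RT, CFP/YFP FRET ratio read.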
# TDP1 inh: blocks human tyrosyl-DNA phosphodiesterase 1 | Q9NUW8 | recombinant TDP1, AlphaScreen DNA substrate cleavage | Potency, µM (titrated, usually from 130 µM), without a hit: at the top dose activity change, negative = inhibition, hits mostly inhibitors | hit rate 0.28% among 350,000 | AID 485290; note: % is set by controls: 0 for no effect and ±100 for the full control effect; nearly all actives have a fitted effect of over 40% in size
#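 AlphaScreen read-out: signal falls as enzyme removes the 3' tyrosine-FITC from a 5'-biotinylated DNA oligo (15 nM, 5 min, RT). Enzyme was E. coli-made recombinant Tdp1 at 1 nM, exposed to compound for 15 min beforehand; beads 10 ug/ml, 10 min.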
# Numbers without * were called inactive; ? = inconclusive; . = not tested or not shown; [ ] = dose if it differs, or a comment. Rows were chosen to be rich in hits. Some 2.4% of all compounds tested hit in one or more screens of this group. Unless noted, calls come from the whole dose curve; as a rule, active = well fitted curve in the direction sought with a large enough effect; inconclusive = small, poorly fitted or top-dose-only effect, or another doubt; inactive = no such curve, though single readings can be large; an effect the other way counts as inactive or inconclusive. Potency is the fitted concentration of half-maximal effect.
SMILES,PTAP TSG101 blk,Rango dissoc inh,12-LOX inh,ClpP mod,Rango complex inh,TDP1 inh
Clc1ccc(CSc2nccn2Cc2ccccc2)cc1,-6%,4%,?,-3%,0%,4%
c1cc2ccc3ccc(-n4cnnn4)c4ccc(c1)c2c34,0%,?,0%,28µM*,?,-9%
CCCc1cc(=O)oc2cc(OS(=O)(=O)c3ccc(C(C)=O)cc3)ccc12,.,.,35%,.,.,.
COc1ccc(C(=O)Nc2ccnn2C2CCN(Cc3ccc4nonc4c3)CC2)cc1,-4%,0%,-1%,0%,0%,22µM*
NC(=O)c1ccc(-c2nc3c([nH]2)CN(c2ncnc4ccsc24)CC3)cc1,.,.,82%,.,.,.
CSC1=N/C(=C\c2ccc(I)o2)C(=O)S1,.,.,5.6µM*,.,.,.
COc1ccc(C(=O)N2CCC3(CC2)CC(=O)c2ccccc2O3)cc1,.,.,0%,.,.,.
COC(=O)C1=C(C)N(Cc2ccccc2)C(=S)NC1c1cccc(Br)c1 (stereo not drawn),.,.,40µM*,.,.,.
CN(C)CCCNC(=O)/C=C/c1ccc2c(c1)OCO2,-1%,-3%,-11%,16µM*,0%,-1%
COc1ccc(S(=O)(=O)N(C)Cc2cccs2)cc1Br,-6%,-9%,0%,-1%,4%,-7%
COC(=O)c1[nH]c2ccc(F)cc2c1NC(=O)CCN1CC(C)OC(C)C1 (stereo not drawn),-4%,-7%,0%,16µM*,-2%,0%
COc1nccnc1NS(=O)(=O)c1ccc(NC(=S)NC(=O)c2ccccc2F)cc1,-1%,-19%,45µM*,?,1%,0%
O=C(NCc1ccc(Cn2cccn2)cc1)c1cn[nH]c1-c1ccc(F)cc1,.,.,-2%,.,.,.
COc1ccc(N2CCN(C(=O)c3cn(C)c(=O)c4c3c3ccccc3n4C)CC2)cc1,-3%,6%,?,-23%,-1%,8%
Cc1nn(C)c(C)c1CN(C)C(=O)CCCC(=O)O,-4%,8%,18µM*,-1%,3%,0%
CNC(=O)c1ccc(CN(C)C(=O)CCc2ncc(-c3ccccc3F)o2)cc1,.,.,-8%,.,.,.
N#Cc1ccc(COc2ccccc2-c2ccccc2)cc1,.,.,11%,.,.,.
COc1ccccc1N1C(=O)C2CC=CC(C)C2C1=O (stereo not drawn),-6%,-16%,0%,3.2µM*,?,5%
Nc1cc(Cl)ccc1OCC1CCCO1 (stereo not drawn),.,.,3%,.,.,.
COC(=O)c1cccc(NC(=S)N2CCN(C)CC2)c1,-1%,-2%,-13%,13µM*,-1%,.
Cc1ccccc1NC(=S)NCc1ccc2c(c1)cc(C)n2C,-9%,2%,?,-13%,2%,3%
Cc1ccc2c(C(=O)O)cc(-c3ccccc3)nc2c1C,.,.,-14%,.,.,.
COCCCn1c(=NC(=O)c2ccncc2)c(C#N)cc2c(=O)n3cccc(C)c3nc21,-22%,?,-20%,0.71µM*,?,5%
O=C(CCC[C@@H]1[C@H]2CCCN3CCC[C@@H](CN1C(=O)c1ccsc1)[C@@H]23)N1CCOCC1,.,.,13%,.,.,.
CCCn1c(=O)c2c(C(=O)OCC)cc(-c3ccco3)nc2n(CCC)c1=O,-2%,-13%,9%,13µM*,0%,-1%
SMILES,PTAP TSG101 blk,Rango dissoc inh,12-LOX inh,ClpP mod,Rango complex inh,TDP1 inh
COc1ccc(NC(=O)N2C[C@@H]3C[C@H](C2)c2ccc(NC(=O)Nc4ccc(C(C)=O)cc4)c(=O)n2C3)cc1,.,.,-64%,.,.,.
COc1cc(-c2nc(-c3ccccc3)c(-c3ccc(Br)cc3)[nH]2)cc(OC)c1O,.,.,20µM*,5%,.,.
Brc1ccc(CNc2nc3ccccc3n2CCN2CCCCC2)cc1,-3%,28%,-11%,1%,0%,4%
COCCC(=O)N1CCC(Oc2ccc(C(=O)NCCCC3CCCC3)cc2)CC1,1%,-13%,12%,32µM*,7%,5%
O=C(CCC(=O)c1cccs1)NCCC(=O)Nc1ccc(F)c(Cl)c1,.,.,50µM*,.,.,.
C[S+](=O)([O-])c1ccc(-c2cc3c(cn2)CN(CCc2ccccc2)CCN3)cc1,.,.,-31%[176 µM],.,.,.
CCc1ccc(C2CC(=O)N3CN(Cc4ccccc4)CSC3=C2C#N)cc1 (stereo not drawn),.,.,3.2µM*,.,.,.
COc1ccc(/C(=N/OC(=O)c2ccccc2Cl)c2nccc3cc(OC)c(OC)cc23)cc1OC,.,.,32%,.,.,.
Cc1ccc(S(=O)(=O)N(Cc2ccccc2)Cc2ccco2)cc1,-3%,10%,-26%,-2%,4%,3%
Cc1ccc(Cl)cc1N1CCN(C(=O)Cn2c(-c3cccs3)cc3cc(F)ccc32)CC1,.,.,-2%,8.9µM*,.,4%
COc1cc(NC(=O)c2cc([N+](=O)[O-])ccc2NC(=O)CNCc2ccccn2)cc(OC)c1,-1%,3%,19%,1%,-1%,56µM*
COc1ccc2c(c1)c1c(c(=O)n(Cc3ccccc3)c(=O)n1CC(=O)Nc1ccccc1OC)n2C,.,.,-2%,20µM*,.,6%
CCc1ccc(C(=O)N2CCC3(CC2)OCC(C(=O)NCCOC)N3C(=O)c2cccc(C)c2)cc1 (stereo not drawn),.,.,52%,.,.,.
COc1ccc(CCN2C(=O)O[C@@H]3CN(S(=O)(=O)N4CCCCC4)C[C@@H]32)cc1,.,.,18%,.,.,.
C/C(CCC(C)C)=N\NC(=S)NCc1ccccc1,5%,29%,?,3%,2%,6%
Cn1c(=O)c2cc(NC(=S)NC3CC3)ccc2n1C/C=C/c1ccccc1,.,.,?,4%,.,.
C/C(=N\NC(=O)c1nc2ccccn2c1C)c1cccc([N+](=O)[O-])c1,1%,-4%,0%,18µM*,-2%,-2%
COC(=O)[C@]12CCC(C)(C)C[C@@H]1[C@@H]1C(=O)C=C3[C@@]4(C)C=C(C#N)C(=O)C(C)(C)[C@@H]4CC[C@@]3(C)[C@]1(C)CC2,.,.,9.7µM*,.,.,.
CC(=O)Nc1ccc(NS(=O)(=O)c2ccc3c(c2)oc(=O)n3C)cc1,-2%,-13%,8.9µM*,0%,4%,.
C/C(CCC12CC3CC(CC(C3)C1)C2)=N\NC(N)=S,-8%,-1%,10µM*,1%,-1%,9%
C(=Nc1cccc2c(N=Cc3ccco3)cccc12)c1ccco1,-4%,-13%,.,4%,-4%,12%
Cc1ccccc1Nc1nnc(SCC(=O)Nc2ccnn2C2CCCC2)s1,.,.,-11%,.,.,.
CC(C)CCNC(=S)NCc1ccco1,.,.,32µM*,.,.,.

# Bioassay records from PubChem.
